Measurements taken from the supplement of paper PMC11732987, “Enantioselective OTUD7B fragment discovery through chemoproteomics screening and high-throughput optimisation” (Communications Chemistry, 2025).

Key:
Experiment in all cases: log2 ratio of Biotin-Ahx-Ub-VS probe labelling (fragment/DMSO); higher = less target engagement (more negative = stronger competition), active = hit call of the paper (q ≤ 0.05, log2 ratio ≤ -1)
Settings in all cases: compound concentration: 200 uM; treatment time: 3 h
OTUD6B = target: T1, OTUD6B (UniProt Q8N6M0)
T1 sequence (whole entry): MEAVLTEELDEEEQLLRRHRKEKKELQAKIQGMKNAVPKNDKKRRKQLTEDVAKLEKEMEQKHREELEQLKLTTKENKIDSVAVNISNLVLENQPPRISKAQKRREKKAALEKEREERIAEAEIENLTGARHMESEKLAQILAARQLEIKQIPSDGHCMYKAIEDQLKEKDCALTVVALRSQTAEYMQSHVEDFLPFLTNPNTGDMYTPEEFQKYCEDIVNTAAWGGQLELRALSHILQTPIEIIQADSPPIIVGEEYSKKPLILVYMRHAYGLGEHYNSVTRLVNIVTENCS
Method in brief: (§1)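 HEK293T lysate in Tris/CHAPS/IGEPAL buffer with protease inhibitors (495 µg per sample) was given fragment at 200 µM or vehicle for 3 h, in triplicate. It then received Biotin-Ahx-Ub-VS at 0.5 µM final for 1 h. Labelled DUBs were NeutrAvidin-enriched, digested with LysC and trypsin, and run by diaPASEF LC-MS/MS. Values are average log2 fragment/vehicle ratios by unpaired t-test on global-median-normalised Spectronaut quantities of proteins with ≥2 unique peptides.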

OTUD7B = target: T2, OTUD7B (UniProt Q6GQQ9)
T2 sequence (whole entry): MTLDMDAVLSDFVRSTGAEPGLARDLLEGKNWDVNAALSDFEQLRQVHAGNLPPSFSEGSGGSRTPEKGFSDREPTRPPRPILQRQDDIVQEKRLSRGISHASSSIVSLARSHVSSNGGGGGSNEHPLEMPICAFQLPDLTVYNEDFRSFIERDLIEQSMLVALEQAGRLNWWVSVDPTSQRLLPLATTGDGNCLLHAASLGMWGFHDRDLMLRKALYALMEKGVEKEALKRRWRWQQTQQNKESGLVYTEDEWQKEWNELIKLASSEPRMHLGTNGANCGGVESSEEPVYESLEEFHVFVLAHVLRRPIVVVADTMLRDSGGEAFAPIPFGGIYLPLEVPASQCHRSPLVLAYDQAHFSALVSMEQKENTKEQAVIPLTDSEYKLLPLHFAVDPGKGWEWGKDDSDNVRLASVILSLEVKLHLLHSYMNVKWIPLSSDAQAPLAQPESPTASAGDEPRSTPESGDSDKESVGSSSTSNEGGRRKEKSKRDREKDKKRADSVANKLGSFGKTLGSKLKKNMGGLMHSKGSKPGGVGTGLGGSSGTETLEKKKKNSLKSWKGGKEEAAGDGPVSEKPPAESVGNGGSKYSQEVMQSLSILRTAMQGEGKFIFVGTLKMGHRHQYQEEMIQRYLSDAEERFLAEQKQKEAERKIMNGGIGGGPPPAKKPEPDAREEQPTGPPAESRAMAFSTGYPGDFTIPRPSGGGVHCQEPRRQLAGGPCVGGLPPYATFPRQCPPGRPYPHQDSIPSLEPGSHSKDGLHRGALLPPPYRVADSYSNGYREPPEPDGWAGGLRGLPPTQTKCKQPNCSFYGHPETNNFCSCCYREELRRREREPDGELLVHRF
Method in brief: as §1

PRPF8 = PRPF8 (UniProt Q6P2Q9)
Method in brief: as §1

PSMD7 = target: T3, PSMD7 (UniProt P51665)
T3 sequence (whole entry): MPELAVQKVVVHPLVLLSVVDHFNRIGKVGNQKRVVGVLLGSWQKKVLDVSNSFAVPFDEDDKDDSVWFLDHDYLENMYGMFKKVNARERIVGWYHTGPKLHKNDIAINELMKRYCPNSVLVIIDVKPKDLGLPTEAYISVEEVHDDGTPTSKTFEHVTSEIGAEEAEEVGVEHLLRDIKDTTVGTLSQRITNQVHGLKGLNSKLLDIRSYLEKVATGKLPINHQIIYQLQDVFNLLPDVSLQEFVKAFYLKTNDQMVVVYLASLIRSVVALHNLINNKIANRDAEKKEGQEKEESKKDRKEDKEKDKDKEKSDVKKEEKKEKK
Method in brief: as §1

UCHL1 = UCHL1 (UniProt P09936)
Chain of UCHL1 (P09936 whole entry, looked up): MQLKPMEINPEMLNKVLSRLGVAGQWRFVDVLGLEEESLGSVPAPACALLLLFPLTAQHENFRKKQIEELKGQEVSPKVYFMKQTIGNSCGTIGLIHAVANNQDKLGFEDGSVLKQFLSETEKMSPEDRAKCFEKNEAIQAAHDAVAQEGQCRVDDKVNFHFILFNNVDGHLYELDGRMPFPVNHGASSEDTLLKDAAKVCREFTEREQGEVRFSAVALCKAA
Method in brief: as §1

UCHL3 = target: T4, UCHL3 (UniProt P15374)
T4 sequence (whole entry): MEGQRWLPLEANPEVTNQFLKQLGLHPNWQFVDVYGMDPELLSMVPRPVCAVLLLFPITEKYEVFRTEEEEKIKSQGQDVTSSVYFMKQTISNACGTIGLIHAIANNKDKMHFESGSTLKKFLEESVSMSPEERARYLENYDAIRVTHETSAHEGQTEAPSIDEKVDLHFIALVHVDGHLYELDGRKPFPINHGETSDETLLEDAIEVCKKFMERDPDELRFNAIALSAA
Method in brief: as §1

UCHL5 = target: T5, UCHL5 (UniProt Q9Y5K5)
T5 sequence (whole entry): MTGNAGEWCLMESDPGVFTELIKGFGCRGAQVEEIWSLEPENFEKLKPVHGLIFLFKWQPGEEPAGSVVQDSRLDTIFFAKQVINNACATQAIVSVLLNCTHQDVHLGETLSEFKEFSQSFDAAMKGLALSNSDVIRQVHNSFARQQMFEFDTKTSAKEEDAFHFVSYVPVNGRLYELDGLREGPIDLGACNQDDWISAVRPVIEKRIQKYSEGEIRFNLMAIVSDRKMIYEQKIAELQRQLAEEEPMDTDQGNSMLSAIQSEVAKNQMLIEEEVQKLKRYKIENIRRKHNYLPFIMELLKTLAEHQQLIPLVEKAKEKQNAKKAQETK
Method in brief: as §1

USP10 = USP10 (UniProt Q14694)
Chain of USP10 (Q14694 whole entry): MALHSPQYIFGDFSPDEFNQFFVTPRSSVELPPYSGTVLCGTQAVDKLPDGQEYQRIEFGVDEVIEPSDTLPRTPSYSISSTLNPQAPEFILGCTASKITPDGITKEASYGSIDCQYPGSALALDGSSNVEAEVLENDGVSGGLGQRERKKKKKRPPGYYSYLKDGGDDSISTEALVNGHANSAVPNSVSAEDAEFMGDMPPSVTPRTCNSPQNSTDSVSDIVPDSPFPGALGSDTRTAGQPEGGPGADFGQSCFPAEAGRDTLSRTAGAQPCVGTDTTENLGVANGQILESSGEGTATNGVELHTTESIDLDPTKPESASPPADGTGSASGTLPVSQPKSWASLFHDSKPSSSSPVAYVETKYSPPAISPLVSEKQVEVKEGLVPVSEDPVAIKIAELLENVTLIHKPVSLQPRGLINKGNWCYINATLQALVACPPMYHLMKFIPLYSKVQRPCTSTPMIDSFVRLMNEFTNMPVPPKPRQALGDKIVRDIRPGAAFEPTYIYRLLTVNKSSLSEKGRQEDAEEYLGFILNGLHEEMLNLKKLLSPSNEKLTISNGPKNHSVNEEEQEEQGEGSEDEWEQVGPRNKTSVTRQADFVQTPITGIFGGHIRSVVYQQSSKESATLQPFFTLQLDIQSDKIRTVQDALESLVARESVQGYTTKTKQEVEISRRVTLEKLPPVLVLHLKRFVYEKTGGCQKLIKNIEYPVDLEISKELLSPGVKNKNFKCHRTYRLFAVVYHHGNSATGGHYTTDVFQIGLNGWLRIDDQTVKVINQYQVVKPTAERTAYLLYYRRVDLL
Method in brief: as §1

USP15 = target: T6, USP15 (UniProt Q9Y4E8)
T6 sequence (whole entry): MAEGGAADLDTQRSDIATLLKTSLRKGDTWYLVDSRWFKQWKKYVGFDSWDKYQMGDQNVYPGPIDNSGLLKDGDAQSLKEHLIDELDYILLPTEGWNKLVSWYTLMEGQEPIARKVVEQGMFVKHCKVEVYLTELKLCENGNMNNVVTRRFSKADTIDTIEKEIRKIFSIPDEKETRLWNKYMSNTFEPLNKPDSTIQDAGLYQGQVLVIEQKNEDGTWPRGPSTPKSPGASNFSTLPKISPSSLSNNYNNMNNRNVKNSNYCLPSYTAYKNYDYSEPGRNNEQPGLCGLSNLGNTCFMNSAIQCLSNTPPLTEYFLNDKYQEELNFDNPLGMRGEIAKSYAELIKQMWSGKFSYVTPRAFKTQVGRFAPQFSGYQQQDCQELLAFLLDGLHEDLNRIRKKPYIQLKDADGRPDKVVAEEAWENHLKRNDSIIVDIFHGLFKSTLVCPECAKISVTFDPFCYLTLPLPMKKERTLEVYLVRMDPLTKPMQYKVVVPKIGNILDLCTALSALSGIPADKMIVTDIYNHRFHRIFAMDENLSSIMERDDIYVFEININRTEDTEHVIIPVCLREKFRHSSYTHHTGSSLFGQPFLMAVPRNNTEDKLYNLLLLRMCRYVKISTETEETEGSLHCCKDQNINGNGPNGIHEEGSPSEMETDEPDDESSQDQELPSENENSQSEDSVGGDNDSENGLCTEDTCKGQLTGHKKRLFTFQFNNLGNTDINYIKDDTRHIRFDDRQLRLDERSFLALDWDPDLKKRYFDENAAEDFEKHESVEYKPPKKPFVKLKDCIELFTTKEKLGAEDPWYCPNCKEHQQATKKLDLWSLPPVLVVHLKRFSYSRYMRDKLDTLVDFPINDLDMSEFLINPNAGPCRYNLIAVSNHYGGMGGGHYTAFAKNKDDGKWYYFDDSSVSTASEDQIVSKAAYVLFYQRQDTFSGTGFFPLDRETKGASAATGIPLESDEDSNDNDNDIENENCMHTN
Method in brief: as §1

Measured: log2 ratio of Biotin-Ahx-Ub-VS probe labelling

CC(C)n1nccc1NC(=O)CCl
active: OTUD7B -2.07 | UCHL1 -1.45
inactive: OTUD6B -0.189 | PRPF8 -0.0737 | PSMD7 -0.278 | UCHL3 0.181 | UCHL5 -0.327 | USP10 0.0851 | USP15 -0.314
